PubChem BioAssay (Tox21)
Inconclusive results are not listed. Active and inactive are the calls of the source. The call rests on the fitted dose curve.
On the % scale 0 is the no-effect control and ±100 the full control effect; potency means the concentration at half of the fitted maximal effect.

These compounds were tested against Acetylcholinesterase (Homo sapiens) (UniProt P22303) (assay: Acetylcholinesterase (AChE) small molecule antagonists: enzyme-based qHTS assay (AID 1347397; further: nearly all actives have a fitted effect of over 55% in size)). Details: Potency: AChE enzyme activity inhibition; outcome: AChE enzyme activity inhibition; series mostly up to 115 µM; activity change, negative = inhibition: at the top concentration.
Acetylcholinesterase (Homo sapiens), sequence (P22303 whole entry, looked up): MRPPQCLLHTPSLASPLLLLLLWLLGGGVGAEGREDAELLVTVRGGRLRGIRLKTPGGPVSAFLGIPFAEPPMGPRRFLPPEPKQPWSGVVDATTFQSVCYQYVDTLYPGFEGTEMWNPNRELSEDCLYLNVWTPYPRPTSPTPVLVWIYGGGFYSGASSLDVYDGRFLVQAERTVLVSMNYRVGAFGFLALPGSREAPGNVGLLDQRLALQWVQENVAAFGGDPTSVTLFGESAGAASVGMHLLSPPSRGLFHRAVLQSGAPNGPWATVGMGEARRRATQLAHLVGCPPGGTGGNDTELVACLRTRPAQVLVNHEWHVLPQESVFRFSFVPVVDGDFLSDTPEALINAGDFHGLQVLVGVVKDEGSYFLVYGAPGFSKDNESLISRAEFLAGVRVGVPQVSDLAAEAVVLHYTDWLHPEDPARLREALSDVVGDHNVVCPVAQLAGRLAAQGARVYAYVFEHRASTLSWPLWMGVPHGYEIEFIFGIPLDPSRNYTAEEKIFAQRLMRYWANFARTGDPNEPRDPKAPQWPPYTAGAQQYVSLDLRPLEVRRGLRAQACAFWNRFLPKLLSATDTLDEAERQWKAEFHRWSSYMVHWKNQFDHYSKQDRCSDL
Summary of the method: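 In this quantitative HTS, compounds from the Tox21 10K collection were preincubated 30 min at ambient temperature with recombinant human AChE dispensed at 50 mU/mL. Hydrolysis of acetylthiocholine was then followed for 10 min by DTNB colour development.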
With `COc1ccc(C(=O)Nc2nc3ccccc3c(NCc3ccccc3)c2C#N)cc1` the “activity change, negative = inhibition” value was -0.132% (inactive).
For `O=C(O)c1ccc2c(c1)nc(C(=O)NC1CCN(C3CC3)CC1)n2Cc1cc(-c2ccc(Cl)s2)on1`, the activity change, negative = inhibition was 2.26% [at 23.6 µM] (inactive).
`C=C(C)C(=O)OCCOCCOC(=O)C(=C)C` was tested, and the “activity change, negative = inhibition” value was 0.165% (inactive).
With `Cc1ccc(Nc2ccc(O)c3c2C(=O)c2ccccc2C3=O)cc1` the “activity change, negative = inhibition” value was 0.273% (inactive).
`CC1CC(=O)CC(C)(C)C1` (stereo not drawn) was tested, and the “activity change, negative = inhibition” value was -1.27% (inactive).
With `COCCc1ccccn1` the “activity change, negative = inhibition” value was -0.404% [at 53 µM] (inactive).
`NS(=O)(=O)c1ccccc1Cl` was tested, and the “activity change, negative = inhibition” value was -0.774% (inactive).
With `CCCCC/C=C/CC1CC(=O)OC1=O` (stereo not drawn) the “activity change, negative = inhibition” value was -0.212% (inactive).
For `CCCN(CCC)C(=O)C(CCC(=O)O)NC(=O)c1ccccc1` (stereo not drawn), the “activity change, negative = inhibition” value was 1.96% [at 53 µM] (inactive).
With `CC(=O)Nc1ccc(S(=O)(=O)Cl)cc1` the “activity change, negative = inhibition” value was 3.79% (inactive).
For `Cc1cccc(C)c1NC(=O)c1ccccc1C(=O)O`, the “activity change, negative = inhibition” value was 0% [at 53 µM] (inactive).
`C#C[C@]1(OC(C)=O)CC[C@H]2[C@@H]3CCC4=C[C@@H](OC(C)=O)CC[C@@H]4[C@H]3CC[C@@]21C` was tested, and the “activity change, negative = inhibition” value was 0.544% [at 53 µM] (inactive).
For `O=C(CO)[C@@H](O)[C@H](O)[C@@H](O)CO`, the “activity change, negative = inhibition” value was 0.0658% [at 53 µM] (inactive).
With `CC(=O)OC(C)(C)Cc1ccccc1` the “activity change, negative = inhibition” value was 1.75% (inactive).
In the case of `C[C@H](CCC(=O)O)[C@H]1CC[C@H]2[C@@H]3[C@H](O)C[C@@H]4C[C@H](O)CC[C@]4(C)[C@H]3C[C@H](O)[C@]12C`, the “activity change, negative = inhibition” value is reported as 3.41% [at 53 µM] (inactive).
For `CCCCCCCCCCCCCCCCCC(=O)OCCCCCCCCCCCCCC(C)C`, the “activity change, negative = inhibition” value was -1.09% (inactive).
In the case of `CC(=O)Nc1ccc(S(=O)(=O)Nc2cc(C)on2)cc1`, the “activity change, negative = inhibition” value is reported as -0.122% [at 53 µM] (inactive).
For `COC(=O)c1ccc(OC)cc1`, the “activity change, negative = inhibition” value was -0.282% (inactive).
For `CN(C)c1ccc(SC#N)cc1`, the “activity change, negative = inhibition” value was -1.05% (inactive).
For `CC(=O)OCC(=O)Nc1cc(C#N)cc(NC(=O)COC(C)=O)c1Cl`, the “activity change, negative = inhibition” value was -0.436% [at 53 µM] (inactive).
In the case of `CCCCCCCCCCOCC(O)CN` (stereo not drawn), the “activity change, negative = inhibition” value is reported as -0.97% [at 53 µM] (inactive).
For `CCCCCCCCCCCCCCCCOP(=O)([O-])OCC[N+](C)(C)C`, the “activity change, negative = inhibition” value was -3.37% [at 53 µM] (inactive).
In the case of `N#CCCCC(C#N)CCC#N` (stereo not drawn), the “activity change, negative = inhibition” value is reported as -0.646% (inactive).
In the case of `CC(=O)OCC(=O)[C@@]1(O)CC[C@H]2[C@@H]3CCC4=CC(=O)C=C[C@]4(C)[C@@]3(F)[C@@H](O)C[C@@]21C`, the “activity change, negative = inhibition” value is reported as -0.548% [at 53 µM] (inactive).
For `CCC(C)COC(=O)CC(C)C` (stereo not drawn), the “activity change, negative = inhibition” value was -0.494% (inactive).
With `CC=O` the Potency was 74.3 µM (active).
With `CCCCCCCCCCCCCCCC/C=C/C1CC(=O)OC1=O` (stereo not drawn) the “activity change, negative = inhibition” value was -8.13% [at 53 µM] (inactive).
With `COc1ccnc(CS(=O)c2nc3cc(OC(F)F)ccc3[nH]2)c1OC` (stereo not drawn) the “activity change, negative = inhibition” value was -4.59% (inactive).
In the case of `C[C@H]1O[C@@H](O[C@H]2CC[C@@]3(C)[C@H](CC[C@@H]4[C@@H]3C[C@@H](O)[C@]3(C)[C@@H](C5=CC(=O)OC5)CC[C@]43O)C2)C[C@H](O)[C@@H]1O[C@H]1C[C@H](O)[C@H](O[C@H]2C[C@H](O)[C@H](O[C@@H]3O[C@H](CO)[C@@H](O)[C@H](O)[C@H]3O)[C@@H](C)O2)[C@@H](C)O1`, the “activity change, negative = inhibition” value is reported as 0.135% [at 53 µM] (inactive).
`CC1=CCC(C(C)C)C=C1` (stereo not drawn) was tested, and the “activity change, negative = inhibition” value was 0.0038% (inactive).
`C[C@H]1c2cccc(O)c2C(O)=C2C(=O)[C@]3(O)C(O)=C(C(N)=O)C(=O)[C@@H](N(C)C)[C@@H]3[C@@H](O)[C@@H]21` was tested, and the “activity change, negative = inhibition” value was 3.37% [at 53 µM] (inactive).
In the case of `OC1CCC(C2CCCCC2)CC1` (stereo not drawn), the “activity change, negative = inhibition” value is reported as 1.15% (inactive).
With `CCOC(=O)Nc1ccc2c(c1)N(C(=O)CCN1CCOCC1)c1ccccc1S2` the “activity change, negative = inhibition” value was -4.33% [at 53 µM] (inactive).
For `CC(C)CC(O)CC(C)C`, the “activity change, negative = inhibition” value was -0.431% (inactive).
For `Cc1ccc(C(C)c2ccc(C)c(C)c2)cc1C`, the “activity change, negative = inhibition” value was 0.369% (inactive).
`COc1c(N2CCNC(C)C2)c(F)cc2c(=O)c(C(=O)O)cn(C3CC3)c12` (stereo not drawn) was tested, and the “activity change, negative = inhibition” value was 0.839% [at 53 µM] (inactive).
With `CC(COc1ccccc1)NC(C)C(O)c1ccc(O)cc1` (stereo not drawn) the “activity change, negative = inhibition” value was -0.79% [at 53 µM] (inactive).
For `CCOc1ccccc1OCC`, the “activity change, negative = inhibition” value was 0.52% (inactive).
With `Clc1ccnc(Cl)n1` the “activity change, negative = inhibition” value was -0.284% (inactive).

These compounds were tested against Acetylcholinesterase (Homo sapiens) (UniProt P22303) (assay: Acetylcholinesterase (AChE) small molecule antagonists: fluorescence cell-based qHTS assay (AID 1347398; further: nearly all actives have a fitted effect of over 50% in size)). Details: SH-SY5Y cells; Potency: AChE activity; outcome: AChE activity; series mostly up to 115 µM; activity change, negative = inhibition: at the top concentration.
Summary of the method: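 Cells (SH-SY5Y) attached overnight, were dosed with compound or DMSO vehicle for 30 min at 37 C, and then incubated 40 min at room temperature with acetylthiocholine and Thiolite Green; green fluorescence indexed AChE activity.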
In the case of `COc1ccc(C(=O)Nc2nc3ccccc3c(NCc3ccccc3)c2C#N)cc1`, the “activity change, negative = inhibition” value is reported as 1.31% (inactive).
For `O=C(O)c1ccc2c(c1)nc(C(=O)NC1CCN(C3CC3)CC1)n2Cc1cc(-c2ccc(Cl)s2)on1`, the activity change, negative = inhibition was -24.8% [at 23.8 µM] (inactive).
`C=C(C)C(=O)OCCOCCOC(=O)C(=C)C` was tested, and the “activity change, negative = inhibition” value was 1.6% (inactive).
For `Cc1ccc(Nc2ccc(O)c3c2C(=O)c2ccccc2C3=O)cc1`, the “activity change, negative = inhibition” value was -3.57% (inactive).
For `CC1CC(=O)CC(C)(C)C1` (stereo not drawn), the “activity change, negative = inhibition” value was 3.64% (inactive).
`COCCc1ccccn1` was tested, and the “activity change, negative = inhibition” value was 11.5% [at 53.7 µM] (inactive).
For `NS(=O)(=O)c1ccccc1Cl`, the “activity change, negative = inhibition” value was 2% (inactive).
With `CCCCC/C=C/CC1CC(=O)OC1=O` (stereo not drawn) the “activity change, negative = inhibition” value was -0.0531% (inactive).
`CCCN(CCC)C(=O)C(CCC(=O)O)NC(=O)c1ccccc1` (stereo not drawn) was tested, and the “activity change, negative = inhibition” value was 2.28% [at 53.7 µM] (inactive).
For `CC(=O)Nc1ccc(S(=O)(=O)Cl)cc1`, the “activity change, negative = inhibition” value was 1.84% (inactive).
`Cc1cccc(C)c1NC(=O)c1ccccc1C(=O)O` was tested, and the “activity change, negative = inhibition” value was 4.13% [at 53.7 µM] (inactive).
`C#C[C@]1(OC(C)=O)CC[C@H]2[C@@H]3CCC4=C[C@@H](OC(C)=O)CC[C@@H]4[C@H]3CC[C@@]21C` was tested, and the “activity change, negative = inhibition” value was 4.17% [at 53.7 µM] (inactive).
`O=C(CO)[C@@H](O)[C@H](O)[C@@H](O)CO` was tested, and the “activity change, negative = inhibition” value was 4.92% [at 53.7 µM] (inactive).
For `CC(=O)OC(C)(C)Cc1ccccc1`, the “activity change, negative = inhibition” value was 7.22% (inactive).
For `C[C@H](CCC(=O)O)[C@H]1CC[C@H]2[C@@H]3[C@H](O)C[C@@H]4C[C@H](O)CC[C@]4(C)[C@H]3C[C@H](O)[C@]12C`, the “activity change, negative = inhibition” value was -0.206% [at 53.7 µM] (inactive).
In the case of `CCCCCCCCCCCCCCCCCC(=O)OCCCCCCCCCCCCCC(C)C`, the “activity change, negative = inhibition” value is reported as -1.87% (inactive).
In the case of `CC(=O)Nc1ccc(S(=O)(=O)Nc2cc(C)on2)cc1`, the “activity change, negative = inhibition” value is reported as 10.3% [at 53.7 µM] (inactive).
`COC(=O)c1ccc(OC)cc1` was tested, and the “activity change, negative = inhibition” value was -1.09% (inactive).
With `CN(C)c1ccc(SC#N)cc1` the “activity change, negative = inhibition” value was -10.3% (inactive).
For `CC(=O)OCC(=O)Nc1cc(C#N)cc(NC(=O)COC(C)=O)c1Cl`, the “activity change, negative = inhibition” value was -0.689% [at 53.7 µM] (inactive).
In the case of `CCCCCCCCCCOCC(O)CN` (stereo not drawn), the “activity change, negative = inhibition” value is reported as -7.09% [at 53.7 µM] (inactive).
For `CCCCCCCCCCCCCCCCOP(=O)([O-])OCC[N+](C)(C)C`, the “activity change, negative = inhibition” value was -8.98% [at 53.7 µM] (inactive).
In the case of `N#CCCCC(C#N)CCC#N` (stereo not drawn), the “activity change, negative = inhibition” value is reported as -7.44% (inactive).
`CC(=O)OCC(=O)[C@@]1(O)CC[C@H]2[C@@H]3CCC4=CC(=O)C=C[C@]4(C)[C@@]3(F)[C@@H](O)C[C@@]21C` was tested, and the “activity change, negative = inhibition” value was -10.1% [at 53.7 µM] (inactive).
For `CCC(C)COC(=O)CC(C)C` (stereo not drawn), the “activity change, negative = inhibition” value was 5.88% (inactive).
In the case of `CC=O`, the Potency is reported as 26.4 µM (active).
With `CCCCCCCCCCCCCCCC/C=C/C1CC(=O)OC1=O` (stereo not drawn) the “activity change, negative = inhibition” value was 0.552% [at 53.7 µM] (inactive).
With `COc1ccnc(CS(=O)c2nc3cc(OC(F)F)ccc3[nH]2)c1OC` (stereo not drawn) the “activity change, negative = inhibition” value was -21.7% (inactive).
`C[C@H]1O[C@@H](O[C@H]2CC[C@@]3(C)[C@H](CC[C@@H]4[C@@H]3C[C@@H](O)[C@]3(C)[C@@H](C5=CC(=O)OC5)CC[C@]43O)C2)C[C@H](O)[C@@H]1O[C@H]1C[C@H](O)[C@H](O[C@H]2C[C@H](O)[C@H](O[C@@H]3O[C@H](CO)[C@@H](O)[C@H](O)[C@H]3O)[C@@H](C)O2)[C@@H](C)O1` was tested, and the “activity change, negative = inhibition” value was 1.3% [at 53.7 µM] (inactive).
`CC1=CCC(C(C)C)C=C1` (stereo not drawn) was tested, and the “activity change, negative = inhibition” value was -10.6% (inactive).
For `C[C@H]1c2cccc(O)c2C(O)=C2C(=O)[C@]3(O)C(O)=C(C(N)=O)C(=O)[C@@H](N(C)C)[C@@H]3[C@@H](O)[C@@H]21`, the “activity change, negative = inhibition” value was 7.2% [at 53.7 µM] (inactive).
With `OC1CCC(C2CCCCC2)CC1` (stereo not drawn) the “activity change, negative = inhibition” value was 1.3% (inactive).
In the case of `CCOC(=O)Nc1ccc2c(c1)N(C(=O)CCN1CCOCC1)c1ccccc1S2`, the “activity change, negative = inhibition” value is reported as 3.89% [at 53.7 µM] (inactive).
With `CC(C)CC(O)CC(C)C` the “activity change, negative = inhibition” value was 2.14% (inactive).
In the case of `Cc1ccc(C(C)c2ccc(C)c(C)c2)cc1C`, the “activity change, negative = inhibition” value is reported as -8.18% (inactive).
For `COc1c(N2CCNC(C)C2)c(F)cc2c(=O)c(C(=O)O)cn(C3CC3)c12` (stereo not drawn), the “activity change, negative = inhibition” value was 10.2% [at 53.7 µM] (inactive).
`CC(COc1ccccc1)NC(C)C(O)c1ccc(O)cc1` (stereo not drawn) was tested, and the “activity change, negative = inhibition” value was -4.69% [at 53.7 µM] (inactive).
With `CCOc1ccccc1OCC` the “activity change, negative = inhibition” value was 0.993% (inactive).
With `Clc1ccnc(Cl)n1` the “activity change, negative = inhibition” value was 0.855% (inactive).
